Compound in this assay: Nc1ncnc2c1ncn2[C@@H]1O[C@H](COP(=O)(O)OP(=O)(O)NP(=O)(O)O)[C@@H](O)[C@H]1O [adenylyl imidodiphosphate]
Nature of the assay: NP40-soluble protein abundance relative to vehicle (solubility fold change) (ratio); higher = more soluble protein in presence of AMP-PNP. In outline: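 Crude Jurkat lysate, prepared by Dounce homogenisation, was exposed to eight concentrations from 0.1 to 10 mM for 10 min at room temperature and then 3 min at 37 °C. Solubilisation used 0.8% NP40 with benzonase for 60 min at 4 °C, followed by ultracentrifugation and TMT labelling of the supernatant for LC-MS/MS. After vsn normalisation of intensities, each value is the fold change against the detergent-processed vehicle within each replicate, across three independent experiments.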

± gives the standard deviation of the averaged measurements. About 6,200 targets were measured; listed, in parts, are those with the largest changes and a random draw of the rest.

Sequence of UniProt P11182 (P11182 whole entry): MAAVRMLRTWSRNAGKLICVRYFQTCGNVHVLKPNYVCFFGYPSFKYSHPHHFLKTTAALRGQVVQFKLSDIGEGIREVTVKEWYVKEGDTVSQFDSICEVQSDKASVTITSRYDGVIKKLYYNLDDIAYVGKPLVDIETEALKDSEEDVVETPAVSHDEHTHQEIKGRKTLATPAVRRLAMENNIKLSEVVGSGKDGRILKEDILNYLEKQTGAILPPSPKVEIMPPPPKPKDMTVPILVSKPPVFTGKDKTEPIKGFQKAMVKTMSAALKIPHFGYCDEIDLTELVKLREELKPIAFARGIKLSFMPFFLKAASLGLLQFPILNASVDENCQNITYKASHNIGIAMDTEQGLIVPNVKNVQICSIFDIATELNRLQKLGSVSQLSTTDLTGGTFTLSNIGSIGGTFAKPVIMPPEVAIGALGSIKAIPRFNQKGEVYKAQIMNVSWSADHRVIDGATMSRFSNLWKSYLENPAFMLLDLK
Sequence of UniProt P08559 (P08559 whole entry): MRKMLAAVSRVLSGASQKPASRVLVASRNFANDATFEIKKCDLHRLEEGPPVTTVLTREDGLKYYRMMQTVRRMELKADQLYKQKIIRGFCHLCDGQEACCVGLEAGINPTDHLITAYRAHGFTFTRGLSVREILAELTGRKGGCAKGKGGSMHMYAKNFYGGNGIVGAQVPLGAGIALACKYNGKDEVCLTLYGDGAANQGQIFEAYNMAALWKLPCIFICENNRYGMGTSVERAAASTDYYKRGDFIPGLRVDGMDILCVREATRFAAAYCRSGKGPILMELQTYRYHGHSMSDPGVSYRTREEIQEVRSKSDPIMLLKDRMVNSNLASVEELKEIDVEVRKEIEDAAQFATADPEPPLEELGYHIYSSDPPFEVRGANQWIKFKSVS
Sequence of UniProt O94763 (O94763 whole entry): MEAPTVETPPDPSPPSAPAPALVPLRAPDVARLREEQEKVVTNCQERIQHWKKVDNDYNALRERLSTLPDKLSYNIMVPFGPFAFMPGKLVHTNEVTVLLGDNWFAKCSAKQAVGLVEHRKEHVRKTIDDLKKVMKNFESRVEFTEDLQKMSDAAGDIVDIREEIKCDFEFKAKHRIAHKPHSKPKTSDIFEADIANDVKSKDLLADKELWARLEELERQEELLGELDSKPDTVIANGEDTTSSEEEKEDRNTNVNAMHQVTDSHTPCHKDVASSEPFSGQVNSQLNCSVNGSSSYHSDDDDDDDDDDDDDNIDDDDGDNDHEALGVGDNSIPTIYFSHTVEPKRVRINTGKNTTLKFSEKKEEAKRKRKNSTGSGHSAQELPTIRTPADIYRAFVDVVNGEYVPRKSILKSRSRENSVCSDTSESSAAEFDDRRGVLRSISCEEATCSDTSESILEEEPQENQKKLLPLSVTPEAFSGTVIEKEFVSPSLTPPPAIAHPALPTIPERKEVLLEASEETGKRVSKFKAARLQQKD
Sequence of UniProt Q01826 (Q01826 whole entry): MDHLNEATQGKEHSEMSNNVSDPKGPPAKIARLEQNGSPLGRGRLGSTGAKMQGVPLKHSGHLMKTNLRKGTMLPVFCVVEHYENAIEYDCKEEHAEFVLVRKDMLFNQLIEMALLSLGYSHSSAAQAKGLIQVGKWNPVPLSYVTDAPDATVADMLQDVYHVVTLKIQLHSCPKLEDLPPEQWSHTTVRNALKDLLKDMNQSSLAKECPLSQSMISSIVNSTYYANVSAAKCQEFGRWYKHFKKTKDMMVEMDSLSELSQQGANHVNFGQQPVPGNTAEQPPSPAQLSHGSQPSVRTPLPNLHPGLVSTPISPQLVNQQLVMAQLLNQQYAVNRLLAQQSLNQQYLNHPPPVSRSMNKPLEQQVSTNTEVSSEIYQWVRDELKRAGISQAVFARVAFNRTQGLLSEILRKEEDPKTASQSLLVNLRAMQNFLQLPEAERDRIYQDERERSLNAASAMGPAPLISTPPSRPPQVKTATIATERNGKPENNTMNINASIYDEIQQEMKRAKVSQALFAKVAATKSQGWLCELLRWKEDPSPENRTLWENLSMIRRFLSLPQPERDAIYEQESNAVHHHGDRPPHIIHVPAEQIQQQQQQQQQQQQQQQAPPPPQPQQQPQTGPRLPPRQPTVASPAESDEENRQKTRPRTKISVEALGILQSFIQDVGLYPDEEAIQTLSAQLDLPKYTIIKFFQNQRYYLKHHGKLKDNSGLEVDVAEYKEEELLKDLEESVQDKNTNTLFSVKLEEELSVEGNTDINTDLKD
Sequence of UniProt O75367 (O75367 whole entry): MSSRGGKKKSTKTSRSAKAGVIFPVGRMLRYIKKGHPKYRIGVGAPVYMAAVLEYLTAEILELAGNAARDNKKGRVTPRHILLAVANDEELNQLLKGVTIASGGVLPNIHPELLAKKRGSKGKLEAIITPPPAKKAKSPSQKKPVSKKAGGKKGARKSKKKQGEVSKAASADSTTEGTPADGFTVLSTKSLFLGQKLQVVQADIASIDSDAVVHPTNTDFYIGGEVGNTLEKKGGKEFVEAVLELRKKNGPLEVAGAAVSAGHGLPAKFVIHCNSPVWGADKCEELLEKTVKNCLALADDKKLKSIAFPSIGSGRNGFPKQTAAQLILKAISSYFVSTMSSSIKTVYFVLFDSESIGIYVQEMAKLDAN
Sequence of UniProt P51571 (P51571 whole entry): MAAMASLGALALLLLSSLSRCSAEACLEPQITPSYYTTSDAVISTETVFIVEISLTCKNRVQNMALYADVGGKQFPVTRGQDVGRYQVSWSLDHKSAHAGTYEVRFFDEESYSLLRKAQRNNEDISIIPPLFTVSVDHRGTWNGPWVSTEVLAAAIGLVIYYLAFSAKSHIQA
Sequence of UniProt P12004 (P12004 whole entry): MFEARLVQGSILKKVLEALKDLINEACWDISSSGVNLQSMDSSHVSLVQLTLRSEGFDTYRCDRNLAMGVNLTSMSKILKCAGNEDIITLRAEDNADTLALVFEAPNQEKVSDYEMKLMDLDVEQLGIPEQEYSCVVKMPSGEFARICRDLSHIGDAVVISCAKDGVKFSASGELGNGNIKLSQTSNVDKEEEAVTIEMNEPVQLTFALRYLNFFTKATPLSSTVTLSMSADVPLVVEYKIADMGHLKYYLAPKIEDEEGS
Sequence of UniProt P42025 (P42025 whole entry): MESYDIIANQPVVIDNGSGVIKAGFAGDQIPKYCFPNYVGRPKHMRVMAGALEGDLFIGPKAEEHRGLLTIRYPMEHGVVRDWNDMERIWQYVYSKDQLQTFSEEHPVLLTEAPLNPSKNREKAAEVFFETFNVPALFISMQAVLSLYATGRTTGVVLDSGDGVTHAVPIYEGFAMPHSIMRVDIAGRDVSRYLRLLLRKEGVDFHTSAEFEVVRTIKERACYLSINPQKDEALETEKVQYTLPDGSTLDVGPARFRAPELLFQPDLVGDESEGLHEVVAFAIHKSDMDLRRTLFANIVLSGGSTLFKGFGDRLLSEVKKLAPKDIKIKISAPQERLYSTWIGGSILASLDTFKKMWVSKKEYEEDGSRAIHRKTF
Sequence of UniProt P62318 (P62318 whole entry): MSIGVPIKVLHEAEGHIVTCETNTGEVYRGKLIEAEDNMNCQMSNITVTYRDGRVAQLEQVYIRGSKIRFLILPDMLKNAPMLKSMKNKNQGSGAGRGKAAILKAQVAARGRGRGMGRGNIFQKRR
Sequence of UniProt P41227 (P41227 whole entry): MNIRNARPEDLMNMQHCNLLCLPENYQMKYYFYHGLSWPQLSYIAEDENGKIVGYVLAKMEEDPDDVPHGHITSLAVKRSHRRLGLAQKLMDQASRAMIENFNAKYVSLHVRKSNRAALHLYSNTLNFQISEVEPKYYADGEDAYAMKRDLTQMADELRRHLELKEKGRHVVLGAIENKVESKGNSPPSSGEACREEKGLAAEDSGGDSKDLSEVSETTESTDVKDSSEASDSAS
Sequence of UniProt P61599 (P61599 whole entry): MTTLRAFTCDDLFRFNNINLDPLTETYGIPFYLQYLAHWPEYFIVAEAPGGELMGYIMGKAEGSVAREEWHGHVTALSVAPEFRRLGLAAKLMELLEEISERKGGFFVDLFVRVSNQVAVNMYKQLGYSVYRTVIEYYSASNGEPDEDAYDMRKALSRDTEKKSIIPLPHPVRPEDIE
Sequence of UniProt P50552 (P50552 whole entry): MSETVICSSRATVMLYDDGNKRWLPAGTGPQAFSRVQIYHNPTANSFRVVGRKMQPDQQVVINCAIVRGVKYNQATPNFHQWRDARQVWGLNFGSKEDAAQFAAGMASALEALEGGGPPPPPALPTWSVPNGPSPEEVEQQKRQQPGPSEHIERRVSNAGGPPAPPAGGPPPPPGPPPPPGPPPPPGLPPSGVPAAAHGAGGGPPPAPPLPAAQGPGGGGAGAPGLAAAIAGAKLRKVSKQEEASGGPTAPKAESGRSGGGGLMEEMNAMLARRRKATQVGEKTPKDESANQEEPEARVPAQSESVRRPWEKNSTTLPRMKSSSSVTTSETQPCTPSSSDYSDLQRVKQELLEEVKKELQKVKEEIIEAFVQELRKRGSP

In the case of UniProt Q01085-2, the NP40-soluble protein abundance runs as follows: (concentration: 1mM) 0.997 ± 0.044; (concentration: 2mM) 0.976 ± 0.057; (concentration: 4mM) 0.992 ± 0.029; (concentration: 6mM) 0.957 ± 0.037; (concentration: 8mM) 0.9409 ± 0.0074; (concentration: 10mM) 0.952 ± 0.032.
Take SSR4 (UniProt P51571): the NP40-soluble protein abundance (concentration: 1mM) was 0.998 ± 0.014; the NP40-soluble protein abundance (concentration: 2mM) is 0.961 ± 0.064; the NP40-soluble protein abundance (concentration: 4mM) amounted to 0.988 ± 0.019; the NP40-soluble protein abundance (concentration: 6mM) was 0.977 ± 0.027; the NP40-soluble protein abundance (concentration: 8mM) came out at 0.998 ± 0.011; the NP40-soluble protein abundance (concentration: 10mM) amounted to 0.981 ± 0.037.
For ACTR1B (UniProt P42025), the NP40-soluble protein abundance is, setting by setting: (concentration: 1mM) 1 ± 0.062; (concentration: 2mM) 0.927 ± 0.12; (concentration: 4mM) 0.983 ± 0.071; (concentration: 6mM) 0.986 ± 0.029; (concentration: 8mM) 0.965 ± 0.063; (concentration: 10mM) 0.961 ± 0.091.
On to UniProt Q01826|Q01826-2, for which the NP40-soluble protein abundance is, setting by setting: (concentration: 1mM) 1.03 ± 0.033; (concentration: 2mM) 1.07 ± 0.05; (concentration: 4mM) 1.03 ± 0.051; (concentration: 6mM) 0.985 ± 0.037; (concentration: 8mM) 0.985 ± 0.026; (concentration: 10mM) 1.01 ± 0.05.
As to PCNA (UniProt P12004), the NP40-soluble protein abundance by setting is: (concentration: 1mM) 1.008 ± 0.0098; (concentration: 2mM) 0.998 ± 0.012; (concentration: 4mM) 0.957 ± 0.012; (concentration: 6mM) 0.973 ± 0.015; (concentration: 8mM) 0.951 ± 0.018; (concentration: 10mM) 0.935 ± 0.024.
In the case of UniProt O75367|O75367-2|O75367-3, the NP40-soluble protein abundance amounted to 1.01 ± 0.066 (concentration: 1mM); 1 ± 0.055 (concentration: 2mM); 1.05 ± 0.075 (concentration: 4mM); 1.15 ± 0.034 (concentration: 6mM); 1.26 ± 0.092 (concentration: 8mM); 1.44 ± 0.049 (concentration: 10mM).
For UniProt P49750-3|P49750-4, the NP40-soluble protein abundance (concentration: 1mM) amounted to 1.07 ± 0.027; the NP40-soluble protein abundance (concentration: 2mM) turned out to be 1.17 ± 0.077; the NP40-soluble protein abundance (concentration: 4mM) is 1.17 ± 0.015; the NP40-soluble protein abundance (concentration: 6mM) was 1.23 ± 0.065; the NP40-soluble protein abundance (concentration: 8mM) is 1.25 ± 0.07; the NP40-soluble protein abundance (concentration: 10mM) came to 1.35 ± 0.085.
Consider VASP (UniProt P50552), for which the NP40-soluble protein abundance stood at 1.02 ± 0.03 (concentration: 1mM); 1.09 ± 0.078 (concentration: 2mM); 1.03 ± 0.033 (concentration: 4mM); 1.01 ± 0.015 (concentration: 6mM); 0.999 ± 0.046 (concentration: 8mM); 0.9961 ± 0.0094 (concentration: 10mM).
Regarding UniProt O94763, the NP40-soluble protein abundance is, setting by setting: (concentration: 1mM) 1.05 ± 0.048; (concentration: 2mM) 1.13 ± 0.06; (concentration: 4mM) 1.05 ± 0.05; (concentration: 6mM) 1.02 ± 0.1; (concentration: 8mM) 0.962 ± 0.063; (concentration: 10mM) 1.02 ± 0.059.
As for UniProt P54136|P54136-2, the NP40-soluble protein abundance is, setting by setting: (concentration: 1mM) 0.957 ± 0.051; (concentration: 2mM) 0.888 ± 0.14; (concentration: 4mM) 0.92 ± 0.1; (concentration: 6mM) 0.92 ± 0.097; (concentration: 8mM) 0.945 ± 0.13; (concentration: 10mM) 0.894 ± 0.16.
“UniProt P08559|P08559-3|P08559-4|P08559-2”: the NP40-soluble protein abundance by setting is: (concentration: 1mM) 0.979 ± 0.13; (concentration: 2mM) 0.94 ± 0.13; (concentration: 4mM) 0.925 ± 0.13; (concentration: 6mM) 0.923 ± 0.17; (concentration: 8mM) 0.95 ± 0.12; (concentration: 10mM) 0.965 ± 0.15.
On to UniProt P41227|P41227-2, for which the NP40-soluble protein abundance (concentration: 1mM) stood at 1.02 ± 0.036; the NP40-soluble protein abundance (concentration: 2mM) amounted to 1.07 ± 0.06; the NP40-soluble protein abundance (concentration: 4mM) was 1.09 ± 0.03; the NP40-soluble protein abundance (concentration: 6mM) is 1.15 ± 0.081; the NP40-soluble protein abundance (concentration: 8mM) is 1.12 ± 0.052; the NP40-soluble protein abundance (concentration: 10mM) stood at 1.18 ± 0.039.
For UniProt P62318|P62318-2, the NP40-soluble protein abundance reads like this: (concentration: 1mM) 1.07 ± 0.086; (concentration: 2mM) 1.12 ± 0.12; (concentration: 4mM) 1.19 ± 0.099; (concentration: 6mM) 1.22 ± 0.017; (concentration: 8mM) 1.29 ± 0.09; (concentration: 10mM) 1.32 ± 0.056.
Consider NAA20 (UniProt P61599), for which the NP40-soluble protein abundance is, setting by setting: (concentration: 1mM) 0.999 ± 0.039; (concentration: 2mM) 0.9558 ± 0.0052; (concentration: 4mM) 0.991 ± 0.022; (concentration: 6mM) 0.973 ± 0.01; (concentration: 8mM) 1.026 ± 0.0096; (concentration: 10mM) 0.9551 ± 0.001.
Take DBT (UniProt P11182): the NP40-soluble protein abundance reads like this: (concentration: 1mM) 0.977 ± 0.14; (concentration: 2mM) 1.01 ± 0.12; (concentration: 4mM) 1.01 ± 0.15; (concentration: 6mM) 0.999 ± 0.2; (concentration: 8mM) 0.971 ± 0.14; (concentration: 10mM) 1.03 ± 0.19.

Values taken from the supplement of paper PMC6411743.
